Screening results from PubChem BioAssay.
PLAP act = PLAP enzyme activators, biochemical, luminescence, HTS. AID 696, 2007. activation fold at 20 µM. actives 1.2% (n = 96,000). Alkaline phosphatase, placental type (Homo sapiens), P05187. purified PLAP enzyme, luminescent substrate read-out; hits give high values; in the data active = activation fold above about 2
Target sequence (P05187 whole entry, looked up): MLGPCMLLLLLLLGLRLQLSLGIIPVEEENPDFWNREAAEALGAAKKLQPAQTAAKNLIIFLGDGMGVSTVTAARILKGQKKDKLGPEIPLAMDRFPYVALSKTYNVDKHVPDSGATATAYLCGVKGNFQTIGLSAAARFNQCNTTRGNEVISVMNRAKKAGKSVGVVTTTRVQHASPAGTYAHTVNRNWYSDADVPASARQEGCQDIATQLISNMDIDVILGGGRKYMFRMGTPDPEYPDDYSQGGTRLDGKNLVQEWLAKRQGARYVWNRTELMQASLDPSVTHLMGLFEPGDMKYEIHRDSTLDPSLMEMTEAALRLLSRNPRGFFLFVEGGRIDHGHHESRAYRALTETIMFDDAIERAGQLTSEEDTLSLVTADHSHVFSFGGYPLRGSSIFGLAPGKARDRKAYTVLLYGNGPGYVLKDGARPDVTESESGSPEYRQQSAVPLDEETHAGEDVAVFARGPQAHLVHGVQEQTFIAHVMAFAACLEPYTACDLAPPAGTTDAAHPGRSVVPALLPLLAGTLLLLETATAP
DAT uptake mod = changed hDAT dopamine uptake under cocaine IC80, either direction, primary screen, cocaine antagonist project, cell-based, LLC-PK1 hDAT, [14C]-dopamine uptake, MLSMR | Sodium-dependent dopamine transporter (Homo sapiens), Q01959 | LLC-PK1 hDAT cells, [14C]-dopamine uptake with cocaine IC80; actives deviate in either direction | B-score at 10 µM | actives 1.3% (n = 110,000) | AID 449768, 2010;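 active = Z score or B-score, a plate-position-corrected score, falls beyond the plate's 99.7% confidence bounds, in either direction; inactive = both scores lie inside the 99.7% bounds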;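 note: scored against the spread of the other compound wells on the same plate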
PostGolgi ctrl = growth inhibition of yeast control strain, primary screen, counter-screen for post-Golgi transport modulator project. efflux-deficient yeast background strain, growth absorbance A615, 16 h. inhibition, % at 10 µM. actives 5% (n = 98,000). AID 738, 2007
PostGolgi yeast = phenotypic screen on post-Golgi transport, primary screen | post-Golgi transport phenotypic cell assay | inhibition, % at 10 µM | actives 0.9% (n = 98,000);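 note: yeast cells grown in 1536-well plates; yeast grown about 18 h at 30C before absorbance read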
D1 allo mod = D1 CRE-luciferase signal change, two-sided – cell-based, HEK293 D1, dopamine EC30, D1 allosteric modulator project, primary screen; D(1A) dopamine receptor (Homo sapiens), P21728; dopamine EC30 potentiation; actives deviate in either direction; B-score at 10 µM; actives 5.9% (n = 58,000);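 active = luminescence count or its row- and column-corrected plate score outside the 99.7% band of the plate's sample wells, on either side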
Cav3 T inh = Cav3.2 calcium influx blockers – cell-based, Fluo-4 calcium fluorescence, FDSS, MLSMR library, primary screen | Voltage-dependent T-type calcium channel subunit alpha-1H (Homo sapiens), O95180 | Cav3.2-expressing cells; hits give low values | B-score at 10 µM | actives 4% (n = 100,000) | AID 449739, 2010;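 active = single-dose well whose peak fluorescence ratio is a statistical outlier from its plate by either plate-standardised score or position-corrected B-score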
An asterisk follows results filed as active. A selection: hits, their analogues and other compounds. The true share with any hit is near 12%. Cut-off read from the data, not from the text of the source, unless noted: active = inhibition above about 30%; inactive = the rest.

For Cc1ccc2[nH]cc(CCNC(=O)Nc3ccccc3)c2c1 the results were PLAP act 0.7, DAT uptake mod 0.233, PostGolgi ctrl 7.8, PostGolgi yeast -1.8 and Cav3 T inh -3.93*.
Cc1cccnc1Nc1nc(-c2ccc(O)c(O)c2)cs1 was read as PLAP act 1.3, DAT uptake mod 4.6*, PostGolgi ctrl 82.5*, PostGolgi yeast -0.6 and Cav3 T inh 2.45.
CCOc1cccc(Oc2ccc(C(F)(F)F)cn2)c1 was read as PLAP act 1, DAT uptake mod -0.742, PostGolgi ctrl 33.9*, PostGolgi yeast 1.6 and D1 allo mod -0.688.
Screening CCN(CC)C(=O)c1[nH]cnc1C(=O)N[C@@H](C)C(=O)OC(C)(C)C returned DAT uptake mod -0.286 and Cav3 T inh 0.687.
For Brc1ccc(C2C3=C(Nc4ncnn42)c2ccccc2OC3c2ccncc2)cc1 (stereo not drawn) the results were PLAP act 1.7, DAT uptake mod 0.257, PostGolgi ctrl 40.2*, PostGolgi yeast -2.8 and Cav3 T inh -4.93*.
For Nc1nc(CN2CCN(c3ccc(F)cc3)CC2)nc(N2CCCc3ccccc32)n1 the results were PLAP act 1.5, DAT uptake mod -2.65*, PostGolgi ctrl 10.8, PostGolgi yeast 1.9, D1 allo mod -0.429 and Cav3 T inh -3.29.
`Fc1cccc(-c2cc3nc4c(c(N5CCOCC5)n3n2)CCCC4)c1` gave PLAP act 1.7, DAT uptake mod 2.34, PostGolgi ctrl 70.3*, PostGolgi yeast 15.5 and Cav3 T inh 0.186.
`C(=N\c1nc2ccccc2[nH]1)/c1cccs1` gave PLAP act 1.2, DAT uptake mod -0.314, PostGolgi ctrl 8.0, PostGolgi yeast -10.5, D1 allo mod -0.102 and Cav3 T inh 3.06*.
CN(C)C=Nc1c(Br)cc(Br)c2nonc12 was read as PLAP act 0.9, DAT uptake mod -0.495, PostGolgi ctrl 5.9, PostGolgi yeast 14.5, D1 allo mod 0.694 and Cav3 T inh -4.17*.
Screening COc1ccc(-n2c(-c3ccccc3)nc(=S)c3c2CCCC3)cc1 returned PLAP act 1, PostGolgi ctrl 64.3* and PostGolgi yeast -0.5.
`Cc1cccc(NC(=S)c2nc3ccccc3s2)c1` gave PLAP act 1, PostGolgi ctrl 4.9 and PostGolgi yeast -5.3.
Screening c1csc(CSc2nc3ccccc3s2)c1 returned PLAP act 0.9, DAT uptake mod -0.297, PostGolgi ctrl -10.6, PostGolgi yeast -11.7, D1 allo mod -0.411 and Cav3 T inh 0.000325.
For CC1(C)CC(=O)C2=C(C1)Oc1ncn(CCO)c(=N)c1C2c1ccccc1 (stereo not drawn) the results were PLAP act 1.5, DAT uptake mod -0.605, PostGolgi ctrl 31.0*, PostGolgi yeast 1.0, D1 allo mod -0.838 and Cav3 T inh 1.17.
CC(=O)N=c1sc(C(C)(C)C)c(C)n1C was read as PLAP act 0.8, DAT uptake mod 0.249, PostGolgi ctrl 6.5, PostGolgi yeast -8.6, D1 allo mod 0.355 and Cav3 T inh -0.063.
Screening Cc1ccc2cc(CN(Cc3ccco3)C(=O)NC3CCCCC3)c(=O)[nH]c2c1C returned DAT uptake mod 0.841 and Cav3 T inh -4.36*.
Screening O=C(CSc1nnnn1C1CCCCC1)NCCc1ccccc1 returned PLAP act 1.1, DAT uptake mod 0.596, PostGolgi ctrl -5.4, PostGolgi yeast -4.4, D1 allo mod 0.0095 and Cav3 T inh 1.62.
O=c1[nH]c2ccccc2n1CCCN1CCN(C(c2ccccc2)c2ccccc2)CC1 was read as DAT uptake mod -0.907, D1 allo mod -5.18 and Cav3 T inh -4.99*.
COc1ccccc1OCc1nc2ccccc2[nH]1 was read as PLAP act 1, DAT uptake mod 0.251, PostGolgi ctrl -6.3, PostGolgi yeast -2.8 and Cav3 T inh 0.456.
COc1ncnc2c1NC(=O)CS2 was read as PLAP act 1, DAT uptake mod 0.183, PostGolgi ctrl 3.1, PostGolgi yeast 4.5, D1 allo mod 0.621 and Cav3 T inh -0.798.
`Cc1cc(C)nc(-n2nc(C)cc2Nc2ccccc2)n1` gave PLAP act 1.5, DAT uptake mod -0.367, PostGolgi ctrl 13.8, PostGolgi yeast 5.2 and D1 allo mod 0.273.
Screening COc1cccc(NC(=O)C23CCC(C)(C(=O)O2)C3(C)C)c1 (stereo not drawn) returned PLAP act 1.2, DAT uptake mod 0.198, PostGolgi ctrl -2.8, PostGolgi yeast 4.8 and Cav3 T inh 0.106.
`Cc1ccc(S(=O)(=O)NCC(=O)N(CC(=O)NCc2ccco2)Cc2ccc3c(c2)OCO3)cc1` gave PLAP act 0.9, DAT uptake mod 0.125, PostGolgi ctrl -5.6, PostGolgi yeast 8.6, D1 allo mod 1.37 and Cav3 T inh -5.15*.
`CCn1c(SCC(=O)Nc2oc(-c3ccccc3)c(-c3ccccc3)c2C#N)nnc1-c1ccncc1` gave PLAP act 1.8, DAT uptake mod 0.452, PostGolgi ctrl -0.9, PostGolgi yeast 18.1 and Cav3 T inh -1.99.
CC(OC(=O)c1cc(=O)[nH]c2ccccc12)c1ccccc1 (stereo not drawn) was read as PLAP act 0.9, DAT uptake mod -0.503, PostGolgi ctrl 21.3, PostGolgi yeast 1.0, D1 allo mod 1.87 and Cav3 T inh -2.87.
CN(C)CCNc1oc(COc2ccc(Cl)cc2Cl)nc1C#N was read as PLAP act 2*, DAT uptake mod -0.203, PostGolgi ctrl -3.4, PostGolgi yeast 0.8 and Cav3 T inh 0.35.
`Cc1cc(C)n(S(=O)(=O)c2ccc(Cl)c(Cl)c2Cl)n1` gave PLAP act 1.1, PostGolgi ctrl 19.1, PostGolgi yeast 14.9, D1 allo mod 0.156 and Cav3 T inh -1.85.
`Cc1cccc2cc(CN(Cc3nnnn3C3CCCCC3)C3CCCC3)c3nnnn3c12` gave DAT uptake mod 1.33, PostGolgi ctrl 85.8*, PostGolgi yeast 96.9* and Cav3 T inh -0.71.
Cn1c(=O)cc(NCc2ccccc2)[nH]c1=O was read as PLAP act 1, DAT uptake mod 0.683, PostGolgi ctrl -5.2, PostGolgi yeast 39.9* and Cav3 T inh 0.326.
Screening Cc1ccc(OCc2nnc(SCc3nc4ccccc4[nH]3)n2Cc2ccco2)cc1 returned PLAP act 1.9, DAT uptake mod 0.0915, PostGolgi ctrl 32.2*, PostGolgi yeast -3.7 and Cav3 T inh -8.45*.
